Experimental data reported in PubChem BioAssay AID624335 (National Center for Advancing Translational Sciences (NCATS), 2012).
The source made the active and inactive calls. The call rests on the fitted dose curve; in most records, active means well fitted curve in the direction sought with a large enough effect; inactive means flat fitted curve, though single readings scatter.

Assay: Quantitative high throughput screen for delayed death inhibitors of the malarial parasite plastid: Hit Validation with 3D7 at 96 hr using Flow Cytometry
Conditions: P. falciparum 3D7 in erythrocytes, SYBR/MitoTracker flow cytometry
From the text: The goal of this screen is to discover new antimalarial compounds that act by inhibiting the development of the apicoplast organelle in the malarial parasite Plasmodium falciparum. Some antibiotics, such as azithromycin and tetracycline, are known to interfere with the apicoplast translational machinery, and have a potent antimalarial effect. […] We developed a cell-based quantitative high throughput screen that leverages this "delayed death" phenotype to enrich for compounds that target the apicoplast. To detect small molecules that cause the delayed death phenotype, erythrocytes infected with firefly luciferase-expressing parasites were incubated with compounds for either one or two generations, corresponding to 48 and 96 hours, respectively. Growth inhibition was detected by a decrease in luciferase activity. Compounds that inhibited parasite growth in the second generation at least five-fold more potently than in the first generation were defined as delayed death inducing. These compounds were selected for confirmatory screening using a flow cytometry based assay. This hit validation assay used the 3D7 cell line and measured at 96 hours. NIH Molecular Libraries Probe Production Network [MLPCN] NIH Chemical Genomics Center [NCGC] MLPCN Grant: R21 NS059500 Assay Provider: David Fidock and Eric Ekland, Columbia University
Test compounds were diluted in 20 microliters of complete media (RPMI 1640 with 0.5% w/v Albumax (GIBCO), 24 mM sodium bicarbonate (Sigma) and 10 ug/mL gentamycin (Gibco)) in clear 384-well plates (Greiner). All liquid handling was conducted using a Bio Tek Precision 2000 pipetting system. Twenty microliters of infected erythrocytes, 0.2% parasitemia (for 48 hour time points) or 0.1% parasitemia (for 96 hour time points) were added to the compound dilutions (1% hematocrit, final concentration; 40 microliters, total culture volume). The assay plates were incubated for 48 hours, or 96 hours, at 37 masculine C in a humidified chamber (Billups- Rothenberg, Del Mar, CA, USA), gassed with 5%CO2/5%O2/ 90%N2. After two generations (96hours), 5 microliters of culture were harvested and transferred to a second 384 well plate for fluorescent staining. Samples were stained with 30 microliters of 2 x SYBR Green I (Invitrogen) and 150nM MitoTracker Deep Red (Invitrogen) diluted in 0.9% NaCl, 0.2% dextrose (Baxter) supplemented with 2.5% Fetal Calf Serum (Gibco) (saline/FCS). Mature erythrocytes lack nuclei and mitochondria, therefore only parasitized erythrocytes retain the SYBR Green I and MitoTracker Deep Red. After 30 minutes at 37 masculine C, the stained cells were diluted in an additional 60 microliters of saline/FCS. The samples were harvested directly from the 384 well plate using a Hypercyt High Capacity Flow Platform (Intellicyt) paired with a C6 Flow Cytometer (Accuri). The flow cytometry files were analyzed using FlowJo software (FlowJo).

Structure (SMILES)	Potency
CCCCOc1ccc(N2C(N)=NC(N)=NC23CCCCC3)cc1	15.8 µM (active)
O=C(CSc1ccc(-c2cccnc2)nn1)Nc1ccccc1C(F)(F)F	4.65 µM (active)
